Where “and” joins values, the source holds several entries; their conditions need not be identical. Equal values may be shown once. In all, about 5,500 compounds went through this assay and about 2,000 (36%) were called active. Not shown: some 18% with an inconclusive outcome. Cut-off read from the data, not from the text of the source: active = normalized growth mostly below about 0.91 (no sharp cut-off); inconclusive = no clear call, values can overlap the other calls; inactive = mostly above about 0.92. This is one part of the list.
Experiment: chemical genetic growth profiling, strain panel (AID 1159580);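 note: tested at 20 µM; growth read once vehicle control cultures reached saturation at 30 °C; 1 = growth at the plate median or of vehicle wells; lower values mean less growth of the strain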
Conditions: S. cerevisiae deletion strains, growth OD

Measured: normalized growth

COC(=O)C1=C(C)NC(C)=C(C(=O)OC)C1c1ccccc1[N+](=O)[O-]
inactive: locus YAL040C, strain CLN3, stronger effect = lower value 0.993 | locus YBR021W, strain FUR4, stronger effect = lower value 0.996 | locus YBR171W, strain sec66, stronger effect = lower value 0.975 | locus YBR229C, strain ROT2, stronger effect = lower value 0.998 | locus YCL016C, strain dcc1, stronger effect = lower value 0.943 | locus YCL029C, strain bik1, stronger effect = lower value 0.97 | locus YCL061C, strain MRC1, stronger effect = lower value 0.933 | locus YCL069W, strain vba3, stronger effect = lower value 0.947 | locus YCR088W, strain abp1, stronger effect = lower value 0.955 | locus YDL005C, strain med2, stronger effect = lower value 0.974 | locus YDL040C, strain nat1, stronger effect = lower value 0.98 | locus YDL074C, strain BRE1, stronger effect = lower value 0.905 | locus YDL101C, strain DUN1, stronger effect = lower value 1.01 | locus YDL185W, strain tfp1, stronger effect = lower value 0.938 | locus YDR001C, strain nth1, stronger effect = lower value 0.975 | locus YDR101C, strain arx1, stronger effect = lower value 0.963 | locus YDR137W, strain rgp1, stronger effect = lower value 0.953 | locus YDR159W, strain sac3, stronger effect = lower value 0.918 | locus YDR195W, strain ref2 0.999 | locus YDR334W, strain swr1, stronger effect = lower value 0.904 | locus YDR335W, strain msn5, stronger effect = lower value 0.969 | locus YDR363W, strain ESC2, stronger effect = lower value 0.992 | locus YDR388W, stronger effect = lower value 0.933 | locus YEL037C, strain rad23, stronger effect = lower value 0.934 | locus YEL061C, strain CIN8 (second series), stronger effect = lower value 0.966 | locus YER002W, strain NOP16, stronger effect = lower value 1 | locus YER016W, strain bim1, stronger effect = lower value 0.944 | locus YER110C, stronger effect = lower value 1 | locus YER111C, strain swi4, stronger effect = lower value 0.94 | locus YER155C, strain BEM2 (second series), stronger effect = lower value 0.987 | locus YER155C, strain BEM2, stronger effect = lower value 1.01 | locus YGL078C, strain dbp3, stronger effect = lower value 0.978 | locus YGL167C, strain pmr1, stronger effect = lower value 0.916 | locus YGL227W, strain vid30, stronger effect = lower value 0.988 | locus YGL240W, strain doc1, stronger effect = lower value 0.96 | locus YGR078C, strain PAC10, stronger effect = lower value 0.991 | locus YGR252W, strain gcn5, stronger effect = lower value 0.997 | locus YHR079C, strain IRE1 (second series), stronger effect = lower value 0.957 | locus YHR079C, strain IRE1, stronger effect = lower value 0.956 | locus YHR094C, strain hxt1, stronger effect = lower value 0.974 | locus YHR142W, strain chs7, stronger effect = lower value 0.894 | locus YIL125W, strain kgd1, stronger effect = lower value 0.948 | locus YIR030C, strain dcg1, stronger effect = lower value 0.992 | locus YJL092W, strain hpr5, stronger effect = lower value 0.945 | locus YJL095W, strain BCK1 (second series), stronger effect = lower value 0.933 | locus YJL095W, strain BCK1, stronger effect = lower value 1 and 0.958 | locus YJL115W, strain asf1, stronger effect = lower value 0.969 | locus YJL129C, strain trk1, stronger effect = lower value 0.89 | locus YJL134W, strain LCB3, stronger effect = lower value 0.963 | locus YJL154C, strain vps35, stronger effect = lower value 0.962 | locus YJL168C, strain set2, stronger effect = lower value 0.952 | locus YJL187C, strain SWE1 (second series), stronger effect = lower value 0.99 | locus YJR066W, strain TOR1, stronger effect = lower value 0.924
active: locus YAL021C, strain ccr4, stronger effect = lower value 0.829 | locus YAL026C, strain drs2, stronger effect = lower value 0.812 | locus YAL030W, strain snc1, stronger effect = lower value 0.896 | locus YBL061C, strain skt5, stronger effect = lower value 0.9 | locus YBR009C, strain hhf1, stronger effect = lower value 0.863 | locus YBR023C, strain chs3, stronger effect = lower value 0.91 | locus YBR231C, strain swc5, stronger effect = lower value 0.836 | locus YBR279W, strain paf1, stronger effect = lower value 0.887 | locus YCL011C, strain gbp2, stronger effect = lower value 0.907 | locus YCL061C, strain MRC1 (second series), stronger effect = lower value 0.829 | locus YDL035C, strain GPR1, stronger effect = lower value 0.725 | locus YDL134C, strain PPH21, stronger effect = lower value 0.783 | locus YDL192W, strain arf1, stronger effect = lower value 0.85 | locus YDR069C, strain doa4, stronger effect = lower value 0.719 | locus YDR162C, strain NBP2, stronger effect = lower value 0.388 | locus YDR297W, strain sur2, stronger effect = lower value 0.854 | locus YDR318W, strain mcm21, stronger effect = lower value 0.827 | locus YDR392W, strain spt3, stronger effect = lower value 0.73 | locus YDR502C, strain sam2, stronger effect = lower value 0.876 | locus YEL003W, strain gim4, stronger effect = lower value 0.895 | locus YEL061C, strain CIN8, stronger effect = lower value 0.918 | locus YER015W, strain faa2, stronger effect = lower value 0.828 | locus YER167W, strain BCK2, stronger effect = lower value 0.894 | locus YFR010W, strain ubp6, stronger effect = lower value 0.864 | locus YGL086W, strain mad1, stronger effect = lower value 0.799 | locus YGL173C, strain kem1, stronger effect = lower value 0.729 | locus YGL248W, strain PDE1, stronger effect = lower value 0.787 | locus YGL253W, strain hxk2, stronger effect = lower value 0.878 | locus YGR135W, strain pre9, stronger effect = lower value 0.799 | locus YHR013C, strain ard1, stronger effect = lower value 0.83 | locus YHR027C, strain rpn1, stronger effect = lower value 0.734 | locus YHR129C, strain ARP1, stronger effect = lower value 0.903 | locus YHR200W, strain rpn10, stronger effect = lower value 0.88 | locus YIL066C, strain RNR3, stronger effect = lower value 0.609 | locus YIL073C, strain SPO22, stronger effect = lower value 0.319 | locus YJL164C, strain tpk1, stronger effect = lower value 0.743 | locus YJL166W, strain qcr8, stronger effect = lower value 0.825 | locus YJL187C, strain SWE1, stronger effect = lower value 0.901 | locus YJR043C, strain POL32, stronger effect = lower value 0.752 | locus YJR075W, strain HOC1, stronger effect = lower value 0.822 and 0.894
0.891 (active) and 0.969 (inactive): locus YHR030C, strain SLT2, stronger effect = lower value

Reference: PubChem BioAssay AID1159580 (chemical genetic matrix, 2015)
